CHX counter: affects cycloheximide protein synthesis inhibition readout, counter-screen; cell reporter, cycloheximide protein synthesis inhibition counterscreen; max response, %; 300,000 tested, 12% active; in the data active = max response mostly above about 13%, no sharp cut-off; inactive = mostly below about 14%; note: read at 38.3 µM for the half of the compounds with a filed dose; 0% is about no effect
Pf growth 48h: P. falciparum growth inhibition at 48 hours (one generation); P. falciparum luciferase growth in erythrocytes, 48 h; Potency, µM (doses to about 28.7 µM), for inactives: top-dose activity change, negative = inhibition, usual class: inhibitors; 310,000 tested, 5.9% active; AID 504832; note: potency is the fitted concentration of half-maximal effect; % is set by controls: 0 for no effect and ±100 for the full control effect
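Parasite viability was followed by luminescence of a genomically integrated firefly luciferase. Cultures held 0.1% parasitemia at 2% hematocrit (final), incubated under 5% CO2 at 37 C.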
Shiga inhibitor: inhibitors of Shiga toxin in Vero cells; Vero cells, Shiga toxin protein synthesis inhibition reporter; inhibition, % at 38.7 µM; 290,000 tested, 9.2% active; in the data active = inhibition mostly above about 28%, no sharp cut-off; inactive = mostly below about 43%; note: 0% is about no effect
HCMV inh: inhibitors of human cytomegalovirus; 410,000 tested, 4.5% active; HFF cells, HCMV-luciferase reporter, 72 h; stronger effect = lower value; activity change, negative = inhibition, % at 57.5 µM; in the data active = activity change below about -60%; inconclusive = no clear call, values can overlap the other calls; inactive = above about -39%; note: % is set by controls: 0 for no effect and ±100 for the full control effect
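Compounds were evaluated in HFFs infected with an HCMV luciferase reporter virus (MOI 1 PFU/cell). Luciferase in lysates collected 72 h post infection served as the replication measure.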
HCV inh: blocks hepatitis C virus; Huh7.5.1 HCVcc-Cre infection, luciferase reporter, 44 h; Potency, µM (titrated, usually from 41.8 µM), without a hit: at the highest dose activity change, negative = inhibition, most hits filed as inhibitors; 340,000 tested, 3.4% active; AID 651820; note: potency is the fitted concentration of half-maximal effect; % is set by controls: 0 for no effect and ±100 for the full control effect
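After 44 h co-culture of compound, cells and HCVcc-Cre (~0.5 moi), substrate is added for 15 min at room temperature and luciferase measured over 15 sec. Cells were seeded at 1,000/well and pre-cultured 4 h.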
Pf growth 96h: P. falciparum growth inhibition at 96 hours; P. falciparum luciferase reporter growth, 96 h; Potency, µM (titrated, usually from 28.7 µM), inactives show at the top dose activity change, negative = inhibition, usual class: inhibitors; 320,000 tested, 6.9% active; AID 504834; note: potency is the fitted concentration of half-maximal effect; % is set by controls: 0 for no effect and ±100 for the full control effect
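Infected RBCs, 2% Hct / 0.05% parasitemia final; luciferase-reporter P. falciparum; cpd 96 h, 37 C, 5% CO2; luciferase detection reagent; luminescence.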
The depositor's hits bear a star; ? = inconclusive; · = no result shown; [ ] = another dose, or the depositor's remark. Sampled rows, rich in hits. Any-hit rate of the full collection: about 21%. Unless noted, calls come from the whole dose curve; as a rule, active = well fitted inhibition curve with a large enough effect; inconclusive = small, poorly fitted or top-dose-only effect, or another doubt; inactive = no such curve, though single readings can be large or run the other way.

SMILES	CHX counter	Pf growth 48h	Shiga inhibitor	HCMV inh	HCV inh	Pf growth 96h
Cc1nnc(SCC(=O)NN2C(=O)NC3(CCCCC3)C2=O)s1	-1.7	3.9%	2.2	-61.8*	32.5%	-13.3%
O=C(/C=C/c1cccs1)c1ccc(NC(=O)c2cccc(Br)c2)cc1	62.1*	?	131.5*	38.7	6.31µM*	180.5%
COc1ccc(C(CNC(=O)c2cccc([N+](=O)[O-])c2)N2CCOCC2)cc1 (centres undefined)	·	·	·	83.6	·	·
CC1(C)CC2CC(C)(CN2S(=O)(=O)c2ccc(C(=O)Nc3cccc(S(=O)(=O)N4CCOCC4)c3)cc2)C1 (centres undefined)	2.6	2.94µM*	-7.3	-91.5*	11.2µM*	?
CC(OC(=O)CSCC(=O)Nc1ccc(Cl)cc1)C(=O)N(C)Cc1ccccc1 (centres undefined)	·	·	·	-17.5	-6.1%	·
Cc1cc(C)c2cc(C(c3nnnn3CC3CCCO3)N3CCN4CCCC4C3)c(=O)[nH]c2c1 (centres undefined)	-4.5	14.7µM*	-3.3	18.1	3.0%	-2.4%[5.75 µM]
CCOC(=O)N1CCN(C(=O)CN(c2cc(Cl)ccc2OC)S(=O)(=O)c2ccccc2)CC1	-5.4	?	-5.2	-92.3*	-7.2%	?
COc1ccc(C(=O)NCC(c2ccco2)S(=O)(=O)c2cccs2)cc1OC (centres undefined)	·	·	·	19.0	·	·
O=C(COC(=O)Cc1ccccc1)NC12CC3CC(CC(C3)C1)C2	-2.5	13.9%	-7.7	77.8	4.7%	132.0%
Cc1ccc(OCC(=O)c2ccc3c(c2)CCCC3)cc1C	35.8*	71.9%	91.7*	-4.5	?	0.0%
C[C@@H]1CN([C@H](C)CO)C(=O)CCCn2cc(nn2)CO[C@H]1CN(C)C(=O)Nc1ccc(C(C)(C)C)cc1	·	·	·	2.1	·	·
O=S(=O)(NCC(c1ccco1)N1CCN(c2ccccc2)CC1)c1ccccc1 (centres undefined)	·	·	·	46.9	·	·
CC1(C)OC(=O)N(c2ccccc2)C12C=Cc1cc(Br)ccc1O2 (centres undefined)	-2.5	?	-13.3	?	?	·
S=C(NC1CCCCC1)c1ccc2c(c1)OCO2	21.6*	26.5%	66.0*	-4.6	?	67.6%
Cn1cc(/C=C/C(=O)c2ccccc2)c2ccccc21	40.6*	-4.2%	73.8*	9.6	?	34.7%
Cc1cc(C(=O)NC(Cc2ccccc2)C(=O)O)c(C)o1 (centres undefined)	-4.2	?	-4.1	-30.9	11.3%	44.5%
CCOC(=O)c1cc(C)n(CCc2cnc[nH]2)c1C	14.7*	13.1µM*	27.2	12.0	12.2%	?
CCc1ccc(-c2cc(C(=O)NCc3ccccn3)c3ccccc3n2)cc1	64.2*	33.7%	91.5*	14.9	?	?
Cc1nc(SCC(=O)NCC2CCCO2)c2c3c(sc2n1)CCC3 (centres undefined)	-0.9	-6.8%	-18.7	?	-13.0%	?
COc1cc(C(=O)O[C@@H]2CC3CC[C@]2(C)C3(C)C)ccc1O	23.2	·	29.1*	·	·	·
CCOc1cc(CNCc2ccncc2)cc(Br)c1OCc1ccc(F)cc1	-1.3	?	-13.4	-65.0*	10µM*	?
NC(=O)CSc1nc2cc(Cl)ccc2c(=O)n1C1CCCCC1	-2.0	-5.2%	14.1	-14.5	11.2µM*	?
CC1=NN(C(=O)c2nn(C)cc2Br)C(O)(C(F)(F)F)C1 (centres undefined)	35.1*	17.2%	59.5*	1.3	23.9%	?
CCOC(=O)Cn1c(-c2ccc(Cl)nc2)nc2ccccc21	-3.2	-11.2%	15.7	2.0	?	56.5%
Fc1cccc(F)c1-c1nc(-c2ccc(Cl)cc2)no1	56.0*	447.1%	62.8*	141.0	23.2%	202.2%
SMILES	CHX counter	Pf growth 48h	Shiga inhibitor	HCMV inh	HCV inh	Pf growth 96h
O=C(/C=C/c1c(Cl)nc2ccccn12)N1CCN(c2ccccc2F)CC1	-1.5	0.0%	-18.3	?	?	24.0%
Nc1[nH]c(C(=O)c2ccccc2)c(-c2cccc(C(F)(F)F)c2)c1C(=O)NCCc1c[nH]c2ccccc12	·	·	·	-72.3*	·	·
CCOC(=O)C1CCN(S(=O)(=O)c2ccc(-c3nc4ccccc4s3)s2)CC1	45.4*	37.4%	69.2*	47.8	25.4%	?
Cc1ccc(Cl)cc1NC(=O)c1ccc(Cn2cc(Cl)cn2)cc1	1.7	-21.9%	-5.7	?	?	166.1%
CCOC(=O)c1c(NC(=O)c2nn(CC)cc2Br)c(C#N)cn1-c1ccccc1	-7.4	9.28µM*	-18.4	-8.7	?	24.0%
CC1(c2nnc(-c3cccc(Cl)c3)o2)CC(c2ccc(Br)cc2)=NO1 (centres undefined)	·	·	·	-31.5	6.7%	·
CC(C)c1ccc(S(=O)(=O)c2cn(CC(=O)Nc3ccc(F)cc3)c3ccccc3c2=O)cc1	·	·	·	-107.1*	·	·
Nc1c(C(=O)Nc2ccccc2)sc2nc3c(c(-c4ccco4)c12)CCCC3	2.5	?	13.6	?	?	?
CC(C)Cn1c(N)c(C(=O)COC(=O)c2cc(F)cc(F)c2)c(=O)n(C)c1=O	1.2	-9.0%	-11.5	-26.6	-27.8%	17.0%
O=c1c(-c2ccc(O)cc2)coc2cc(OC3OC(CO)C(O)C(O)C3O)cc(O)c12 (centres undefined)	22.0*	38.6%	67.6*	76.0	4.1%[8.37 µM]	35.1%
CCCOc1ccc(C(O)(CCC)CCN2CCCCC2)cc1 (centres undefined)	-4.2	-13.6%	-11.7	-17.0	8.91µM*	-21.8%
COc1ccc(NC(=O)CNC(=O)Cn2cnc3sc4c(c3c2=O)CCCC4)cc1OC	2.2	-1.0%	-3.0	-23.3	3.8%	?
O=C(c1ccccc1)c1ccc(N2CCN(C(=O)c3cccc(F)c3F)CC2)c(F)c1	8.6	?	20.1	-22.3	12.6µM*	-102.1%
Cc1csc2ncnc(NC3CCN(Cc4ccccc4)CC3)c12	-2.3	?	-7.6	?	1.78µM*	?
CC1CCCCN1S(=O)(=O)c1ccc2c(c1)C(C)(C)C(=O)N2C (centres undefined)	-3.3	-15.0%	0.8	7.0	4.3%	19.2%
CN1CCN(c2ccc(NC(=O)CSc3nnnn3-c3ccccc3F)cc2)CC1	5.6	5.0%	1.7	-15.2	-4.7%	24.8%
COc1ccc2cc1Oc1ccc(cc1)CC1c3c(cc(OC)c4c3Oc3cc5c(cc3O4)CCNC5C2)CCN1C (centres undefined)	-6.2	0.522µM*	-22.3	·	?	0.329µM*
CCOC(=O)NC(=O)/C(C#N)=N\Nc1ccc(Cl)cc1	-5.8	·	-6.5	-8.1	0.6%	?
O=C(NC1CC(=O)N(c2ccc(Cl)cc2)C1)c1ccc(S(=O)(=O)N2CCCC2)cc1 (centres undefined)	·	·	·	31.4	·	·
O=C(Nc1ccc(NC(=O)c2ccco2)cc1)c1ccc2c(c1)OCCO2	17.2	-10.8%	-19.1	-72.5*	?	309.4%
COc1ccc(S(=O)(=O)c2cnc(SCC(=O)Nc3cc(F)ccc3C)[nH]c2=O)cc1Cl	·	·	·	-11.0	·	·

From PubChem BioAssay
